Where “and” joins values, the source holds several entries; their conditions need not be identical. Equal entries are not always repeated. Inconclusive results are not listed. Calls of active or inactive are those of the source. Unless noted, calls come from the whole dose curve; as a rule, active = well fitted curve in the direction sought with a large enough effect; inconclusive = small, poorly fitted or top-dose-only effect, or another doubt; inactive = no such curve, though single readings can be large; an effect the other way counts as inactive or inconclusive.
Legend:
[1] = molecular target: Cytochrome P450 1A2 (Homo sapiens) (UniProt P05177); experiment: p450-cyp1a2 (AID 410; calls by dose curve; note: potency is the fitted concentration of half-maximal effect)
Outline: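 Luminescent demethylation readout: Luciferin-ME (100uM, equal to Km) turned over by 20nM CYP1A2 for 60 min at room temperature after NADPH regeneration addition, following 10 min compound preincubation. Normalization used 57 uM furafylline as full inhibition.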

[2] = Stat Signaling Pathway (AID 446; active = well fitted curve in either direction with a large enough effect, not every such curve was filed as active;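 note: ME-180 cervical cancer cells given 40 pM IL-6 alongside compound; SIE-controlled beta-lactamase reporter measured as 460/530 nm FRET emission ratio; % is set by controls: 0 for no effect and ±100 for the full control effect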); settings: ME-180 SIE beta-lactamase reporter, IL-6 stimulated, 5 h; at 7.69 µM (top of the series) unless noted
Outline: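 FRET read-out (405 nm excitation, 460/530 nm emission) of a beta-lactamase reporter under a STAT-inducible element in ME-180 cervical carcinoma cells. Cells with compound receive 40 pM IL-6 for 5 h. Values are normalised to AC90 stimulation and AC90 JAK-inhibitor controls.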

[3] = molecular target: Glucocorticoid receptor (Homo sapiens) (UniProt P04150); experiment: GR-GFP Redistribution (AID 450;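 active = compounds whose dose series gives a full or clear partial fitted curve of increased nuclear translocation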; note: potency is the fitted concentration of half-maximal effect); settings: U2OS GR-GFP nuclear translocation, laser cytometry, 2 h
[4] = molecular target: Glucocorticoid receptor (Homo sapiens) (UniProt P04150); experiment: GR-EFC Redistribution (AID 451; calls by dose curve; note: potency is the fitted concentration of half-maximal effect); settings: CHO-K1 GR-EFC translocation, beta-gal luminescence, 2 h
Outline: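 Translocation of GR-ED fusion to nuclear EA restores b-gal, read by luminescence after 1 h room-temperature detection. Engineered CHO-K1 biosensor cells, 1,000/well, exposed 2 h at 37 C to titrations up to 46 uM final.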

[5] = molecular target: 3',5'-cyclic-AMP phosphodiesterase 4B (Homo sapiens) (UniProt Q07343); experiment: qHTS Assay for Inhibitors of PDE-IV (AID 607; active = well fitted activation curve with a large enough effect in the main read-out, with a control signal flat, not every such curve was filed as active; note: % of control where 0% means no effect)
Outline: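 Cell-based read-out of cAMP via a modified cyclic nucleotide-gated channel and membrane potential dye (535/590 nm) in HEK293 cells expressing PDE4 endogenously. Compounds tested up to 22.9 uM final; 100 uM RO 20-1724 reference.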

[6] = molecular target: Cytochrome P450 3A4 (Homo sapiens) (UniProt P08684); experiment: qHTS Assay for Inhibitors and Substrates of Cytochrome P450 3A4 (AID 884); note: nearly all actives have a fitted effect of over 50% in size; note: potency is the fitted concentration of half-maximal effect
Outline: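 Luminescent readout of luciferin produced by CYP3A4 (20 nM) dealkylation of Luciferin-PPXE, 25 uM (its KM). NADPH-driven reaction ran 60 min at RT after 10 min compound preincubation; data scaled to 57 uM ketoconazole as 100% inhibition.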

[7] = molecular target: Cytochrome P450 3A4 (Homo sapiens) (UniProt P08684); experiment: qHTS Assay for Activators of Cytochrome P450 3A4 (AID 885); note: nearly all actives have a fitted effect of over 65% in size
Outline: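 Luminescent readout of luciferin formed from 25 uM Luciferin-PPXE (KM level) by 20 nM CYP3A4 in 200 mM KPO4, with 60 min NADPH-driven reaction at room temperature after 10 min compound exposure. Ketoconazole (57 uM) defined 100% inhibition.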

[8] = molecular target: Cytochrome P450 2C19 (Homo sapiens) (UniProt P33261); experiment: qHTS Assay for Inhibitors and Substrates of Cytochrome P450 2C19 (AID 899); note: potency is the fitted concentration of half-maximal effect; nearly all actives have a fitted effect of over 60% in size
Outline: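 5nM enzyme + 10uM Luciferin-H EGE (=KM), 50mM KPO4; cpd pin-transferred, 10 min 37C; NADPH regen, 60 min 37C; stopped w/ luciferin detection reagent, 20 min; luminescence. Normalized to 57uM ketoconazole (AC100).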

[9] = qHTS Assay for Lipid Storage Modulators (AID 1519; calls by dose curve); settings: Drosophila S3 cells, BODIPY lipid droplet/cell ratio, laser cytometry, cells loaded with oleic acid; for activity change, negative = inhibition: at 57.5 µM (top of the series)
Outline: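 Cells seeded at 5,000 per well were treated with compounds over a concentration series and loaded with oleic acid (400 uM, as added). Lipid droplet fluorescence (488 nm excitation, 500-530 nm channel) was read by laser-scanning cytometry and normalized to 20 uM Triacsin C.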

[10] = molecular target: Dual specificity protein kinase CLK4 (Homo sapiens) (UniProt Q9HAZ1); experiment: qHTS Assay for Inhibitors of CDC-like Kinase 4 (Kinase-Glo Assay) (AID 1770); note: nearly all actives have a fitted effect of over 65% in size; note: potency is the fitted concentration of half-maximal effect
Outline: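 Readout: Kinase-Glo luminescence from ATP left after a 4.5 h room-temperature reaction of 25 nM Clk4 with 100 uM RS peptide and 1 uM ATP (final). Buffer: 25 mM Tris pH 7.5, 10 mM MgCl2.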

[11] = molecular target: Dual specificity protein kinase CLK4 (Homo sapiens) (UniProt Q9HAZ1); experiment: qHTS Assay for Inhibitors of CDC-like Kinase 4 (ADP-FP Assay) (AID 1795); note: nearly all actives have a fitted effect of over 60% in size; note: potency is the fitted concentration of half-maximal effect
Outline: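 FP readout: Orange Transcreener ADP2 tracer (4 nM) plus ADP antibody, read after 30 min at room temperature. Kinase step: 6.25 nM Clk4, 100 uM RS peptide, 1 uM ATP, pH 7.5, 1 h.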

[12] = molecular target: Ubiquitin carboxyl-terminal hydrolase 1 (Homo sapiens) (UniProt O94782); experiment: Inhibitors of USP1/UAF1: Pilot qHTS (AID 504865); note: nearly all actives have a fitted effect of over 35% in size; note: potency is the fitted concentration of half-maximal effect
Outline: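 1nM USP1/UAF1 + cpd, 15 min RT; start w/ Ub-Rho 150nM final; kinetic FL 480/540 nm, 6 reads q60 s. Buffer 50mM HEPES pH 7.8, 0.5mM EDTA, 1mM TCEP, 0.01% Tween-20, 0.1 mg/ml BSA.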

[13] = molecular target: Lysosomal acid glucosylceramidase (Homo sapiens) (UniProt P04062); experiment: Glucocerebrosidase-p2 (AID 348; in the data active = potency below about 10 µM; note: potency is the fitted concentration of half-maximal effect); settings: purified GBA, blue fluorogenic substrate, 40 min
Outline: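 Normal human glucocerebrosidase (0.2 nM) with blue fluorogenic substrate (80 uM final) in citrate/phosphate pH 5.9 with 10mM sodium taurocholate, 0.01% tween-20; 40 min RT, NaOH/glycine stop; fluorescence Ex 365/Em 440; AC50 from a titration from 0.6 nM upwards.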

[14] = NFAT Signaling Pathway (AID 444; active = well fitted curve in either direction with a large enough effect, not every such curve was filed as active;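 note: carbachol stimulus at about its EC50 of 1 µM final; % is set by controls: 0 for no effect and ±100 for the full control effect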); settings: Jurkat NFAT-bla M1, carbachol, beta-lactamase ratio, 5 h; at 7.69 µM (top of the series) unless noted
Outline: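 Read-out: CCF4 FRET ratio (460 nm/530 nm) after 1 h RT dye loading, used for %activity and AC50 from titration series. Cells: Jurkat NFAT-β-lactamase/M1 line, treated with compound plus 1 uM carbachol for 5 h, 37 °C.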

[15] = molecular target: Mitogen-activated protein kinase 10 (Mus musculus) (UniProt Q61831); experiment: JNK3 AlphaScreen Assay (AID 530; active = well fitted curve in either direction with a large enough effect, not every such curve was filed as active;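 note: kinase came from lysate of stimulated human HepG2 cells; signal reports phosphorylation of biotinylated GST-cJun 1-79 at Ser73 with 10 µM ATP; % is set by controls: 0 for no effect and ±100 for the full control effect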)
Outline: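 qHTS titrations with 15 min compound pre-incubation before adding ATP (10 uM final). Read-out: AlphaScreen of Ser73-phosphorylated biotin-GST-cJun using HepG2 lysate JNK3 activated by IL-1β and TNFα.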

[16] = molecular target: Dual specificity protein kinase CLK4 (Homo sapiens) (UniProt Q9HAZ1); experiment: qHTS Assay for Inhibitors of CDC-like Kinase 4 (ADP-Glo Assay) (AID 1771); note: potency is the fitted concentration of half-maximal effect; nearly all actives have a fitted effect of over 70% in size
Outline: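 ADP production was read by ADP-Glo luminescence after residual ATP depletion, following 1 h room-temperature reaction of 25 nM Clk4, 1 uM ATP and 100 uM RS peptide with MgCl2, EGTA, DTT and Triton X-100.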

[17] = Confirmation and Secondary Assay for Modulators of Hemoglobin Beta Chain Splicing at IVS2 654 locus (AID 910);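 note: HeLa cells stably carrying EGFP split by mutant beta-globin IVS2-654 intron; per-well total GFP intensity by laser scanning cytometry after 2-day treatment; % of control where 0% means no effect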
Outline: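 Readout: per-well total peak green fluorescence (488 nm ex, 500–520 nm em) from objects 5–250 µm, reflecting correct splicing of an EGFP-654 reporter. Compounds were applied for 2 days at 37 °C to overnight-plated HeLa EGFP-654 cells; controls were DMSO and 500 nM IVS2-654 PNA.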

[18] = AP1 Signaling Pathway (AID 357; active = well fitted curve in either direction with a large enough effect, not every such curve was filed as active;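 note: ME-180 reporter cells stimulated with EGF at its EC50 level; % is set by controls: 0 for no effect and ±100 for the full control effect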); settings: ME-180 (cervical carcinoma) AP-1-bla reporter, EGF-induced, beta-lactamase ratio, 5 h; at 7.69 µM (top of the series) unless noted
Outline: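 AP-1-bla ME-180 cells, Opti-MEM + 0.5% dialyzed FBS, plated overnight 37 °C. Cpd titration + EC50 EGF, 5 h 37 °C. CCF4 2.5 h RT; ex 405, em 460/530 ratio → %activity, AC50.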

[19] = Confirmation and Secondary Assay for Modulators of Hemoglobin Beta Chain Splicing at IVS2 705 locus (AID 930);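 note: HeLa cells stably expressing the EGFP-705 splicing reporter; % of control where 0% means no effect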
Outline: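 Restored EGFP fluorescence after 2-day compound exposure reports splicing correction in IVS2-705 EGFP reporter HeLa cells; positive control was 500 nM splice-blocking PNA oligo. Signal measured as well total peak GFP intensity (488 nm excitation).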

[20] = qHTS profiling for inhibitors of Plasmodium falciparum proliferation (AID 504749);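 note: 0% = DMSO vehicle and full inhibition = artemisinin control; nearly all actives have a fitted effect of over 60% in size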; settings: P. falciparum in erythrocytes, SYBR Green DNA, 72 h, at 28.7 µM (top of the series)
Outline: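 SYBR Green fluorescence of parasite DNA, read after lysis and overnight dark incubation, measured growth over 72 h in erythrocyte culture at 0.3% parasitemia and 2.5% hematocrit. Data normalised to DMSO and 0.29 uM artemisinin, with plate-drift correction.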

[21] = measured here: cell count channel max response
[22] = measured here: lipid channel max response

Sequence of Ubiquitin carboxyl-terminal hydrolase 1 (Homo sapiens) (O94782 whole entry, looked up): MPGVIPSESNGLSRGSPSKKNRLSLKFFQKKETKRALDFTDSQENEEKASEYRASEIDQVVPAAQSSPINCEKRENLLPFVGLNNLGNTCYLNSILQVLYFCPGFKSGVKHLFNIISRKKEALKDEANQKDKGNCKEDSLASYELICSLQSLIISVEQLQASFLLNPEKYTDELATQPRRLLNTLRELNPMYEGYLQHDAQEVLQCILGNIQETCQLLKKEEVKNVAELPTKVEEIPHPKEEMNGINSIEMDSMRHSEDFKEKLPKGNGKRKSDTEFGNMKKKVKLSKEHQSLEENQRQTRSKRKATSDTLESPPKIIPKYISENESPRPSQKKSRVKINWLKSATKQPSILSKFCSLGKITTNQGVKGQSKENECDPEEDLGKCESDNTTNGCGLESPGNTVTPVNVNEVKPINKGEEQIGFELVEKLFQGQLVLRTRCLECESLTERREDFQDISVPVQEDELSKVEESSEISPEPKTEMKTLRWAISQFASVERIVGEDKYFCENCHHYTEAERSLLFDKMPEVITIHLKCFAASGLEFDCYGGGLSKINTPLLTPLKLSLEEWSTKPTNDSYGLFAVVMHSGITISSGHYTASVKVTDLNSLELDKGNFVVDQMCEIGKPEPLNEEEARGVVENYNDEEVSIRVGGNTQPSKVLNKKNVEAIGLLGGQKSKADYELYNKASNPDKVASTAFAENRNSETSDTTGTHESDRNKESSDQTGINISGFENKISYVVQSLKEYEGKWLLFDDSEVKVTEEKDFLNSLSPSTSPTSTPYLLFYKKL
Sequence of Cytochrome P450 3A4 (Homo sapiens) (P08684 whole entry, looked up): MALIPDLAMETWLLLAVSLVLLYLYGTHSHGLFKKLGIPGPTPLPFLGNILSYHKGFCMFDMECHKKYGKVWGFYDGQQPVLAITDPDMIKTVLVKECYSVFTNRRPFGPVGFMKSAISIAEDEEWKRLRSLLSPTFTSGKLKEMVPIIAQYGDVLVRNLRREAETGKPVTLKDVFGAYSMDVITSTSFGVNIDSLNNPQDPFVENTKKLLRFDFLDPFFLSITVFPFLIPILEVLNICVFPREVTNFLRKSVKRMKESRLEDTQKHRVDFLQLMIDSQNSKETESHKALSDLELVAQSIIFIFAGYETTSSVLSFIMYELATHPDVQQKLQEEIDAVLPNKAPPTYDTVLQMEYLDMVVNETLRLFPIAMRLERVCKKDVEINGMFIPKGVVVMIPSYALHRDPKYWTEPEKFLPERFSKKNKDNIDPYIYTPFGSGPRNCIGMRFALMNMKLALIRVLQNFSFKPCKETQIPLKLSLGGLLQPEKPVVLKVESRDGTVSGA
Sequence of 3',5'-cyclic-AMP phosphodiesterase 4B (Homo sapiens) (Q07343 whole entry, looked up): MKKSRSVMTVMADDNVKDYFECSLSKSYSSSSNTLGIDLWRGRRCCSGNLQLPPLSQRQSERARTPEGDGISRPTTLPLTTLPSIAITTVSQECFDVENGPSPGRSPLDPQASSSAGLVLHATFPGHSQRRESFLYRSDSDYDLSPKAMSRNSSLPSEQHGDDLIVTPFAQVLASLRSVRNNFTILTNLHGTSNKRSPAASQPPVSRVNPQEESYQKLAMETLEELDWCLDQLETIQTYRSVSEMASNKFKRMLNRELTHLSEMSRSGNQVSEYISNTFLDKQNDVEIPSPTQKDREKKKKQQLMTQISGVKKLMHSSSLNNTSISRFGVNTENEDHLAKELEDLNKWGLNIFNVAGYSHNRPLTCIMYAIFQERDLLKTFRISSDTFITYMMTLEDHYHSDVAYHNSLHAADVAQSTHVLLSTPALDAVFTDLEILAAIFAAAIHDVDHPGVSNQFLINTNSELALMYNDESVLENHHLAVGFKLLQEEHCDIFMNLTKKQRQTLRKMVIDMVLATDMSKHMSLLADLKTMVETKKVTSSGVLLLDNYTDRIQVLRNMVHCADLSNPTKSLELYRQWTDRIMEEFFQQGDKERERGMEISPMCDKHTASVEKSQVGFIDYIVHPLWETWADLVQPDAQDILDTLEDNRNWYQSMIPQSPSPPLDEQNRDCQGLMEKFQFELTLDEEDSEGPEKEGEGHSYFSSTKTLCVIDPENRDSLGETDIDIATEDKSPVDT
Sequence of Dual specificity protein kinase CLK4 (Homo sapiens) (Q9HAZ1 whole entry, looked up): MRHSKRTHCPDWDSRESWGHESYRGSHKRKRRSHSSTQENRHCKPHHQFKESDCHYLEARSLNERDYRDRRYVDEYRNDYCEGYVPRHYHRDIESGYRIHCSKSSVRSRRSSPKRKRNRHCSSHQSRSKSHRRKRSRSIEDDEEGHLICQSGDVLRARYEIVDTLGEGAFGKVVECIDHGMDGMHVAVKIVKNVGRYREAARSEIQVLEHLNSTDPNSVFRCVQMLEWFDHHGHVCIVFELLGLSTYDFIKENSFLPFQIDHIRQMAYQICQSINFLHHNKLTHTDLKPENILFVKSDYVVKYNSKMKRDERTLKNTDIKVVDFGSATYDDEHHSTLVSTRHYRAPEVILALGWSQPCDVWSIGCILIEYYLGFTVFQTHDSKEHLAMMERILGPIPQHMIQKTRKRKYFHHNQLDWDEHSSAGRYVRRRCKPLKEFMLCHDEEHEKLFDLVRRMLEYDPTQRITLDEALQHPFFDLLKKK
Sequence of Lysosomal acid glucosylceramidase (Homo sapiens) (P04062 whole entry, looked up): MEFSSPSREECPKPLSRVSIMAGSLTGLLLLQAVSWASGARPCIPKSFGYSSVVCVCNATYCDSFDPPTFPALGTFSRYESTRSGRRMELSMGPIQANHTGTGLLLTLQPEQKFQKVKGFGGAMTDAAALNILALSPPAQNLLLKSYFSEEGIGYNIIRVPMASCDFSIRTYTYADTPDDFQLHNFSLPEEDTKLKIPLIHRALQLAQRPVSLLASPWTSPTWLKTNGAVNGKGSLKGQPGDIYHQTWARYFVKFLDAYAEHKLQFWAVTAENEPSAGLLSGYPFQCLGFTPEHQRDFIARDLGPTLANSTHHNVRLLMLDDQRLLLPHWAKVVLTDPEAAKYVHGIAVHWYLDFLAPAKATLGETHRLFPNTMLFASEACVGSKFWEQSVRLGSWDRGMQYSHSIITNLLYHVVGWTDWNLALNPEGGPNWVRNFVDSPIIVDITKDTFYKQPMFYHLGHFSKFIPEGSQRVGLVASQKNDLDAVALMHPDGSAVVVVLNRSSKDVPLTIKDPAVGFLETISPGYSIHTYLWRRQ
Sequence of Cytochrome P450 1A2 (Homo sapiens) (P05177 whole entry, looked up): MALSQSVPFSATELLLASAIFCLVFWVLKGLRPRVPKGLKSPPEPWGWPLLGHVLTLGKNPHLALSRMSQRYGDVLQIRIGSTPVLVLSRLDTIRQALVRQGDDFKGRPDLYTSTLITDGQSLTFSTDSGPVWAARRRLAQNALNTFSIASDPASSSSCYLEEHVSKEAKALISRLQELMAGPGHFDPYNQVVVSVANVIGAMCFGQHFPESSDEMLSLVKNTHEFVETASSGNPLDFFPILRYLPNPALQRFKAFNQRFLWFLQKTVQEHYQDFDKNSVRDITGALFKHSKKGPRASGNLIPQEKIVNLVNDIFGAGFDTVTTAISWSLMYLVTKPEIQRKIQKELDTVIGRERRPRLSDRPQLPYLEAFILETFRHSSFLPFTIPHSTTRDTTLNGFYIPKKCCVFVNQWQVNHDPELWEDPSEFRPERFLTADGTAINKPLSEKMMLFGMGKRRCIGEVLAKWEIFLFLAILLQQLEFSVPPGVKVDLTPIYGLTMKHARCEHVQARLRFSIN
Sequence of Cytochrome P450 2C19 (Homo sapiens) (P33261 whole entry, looked up): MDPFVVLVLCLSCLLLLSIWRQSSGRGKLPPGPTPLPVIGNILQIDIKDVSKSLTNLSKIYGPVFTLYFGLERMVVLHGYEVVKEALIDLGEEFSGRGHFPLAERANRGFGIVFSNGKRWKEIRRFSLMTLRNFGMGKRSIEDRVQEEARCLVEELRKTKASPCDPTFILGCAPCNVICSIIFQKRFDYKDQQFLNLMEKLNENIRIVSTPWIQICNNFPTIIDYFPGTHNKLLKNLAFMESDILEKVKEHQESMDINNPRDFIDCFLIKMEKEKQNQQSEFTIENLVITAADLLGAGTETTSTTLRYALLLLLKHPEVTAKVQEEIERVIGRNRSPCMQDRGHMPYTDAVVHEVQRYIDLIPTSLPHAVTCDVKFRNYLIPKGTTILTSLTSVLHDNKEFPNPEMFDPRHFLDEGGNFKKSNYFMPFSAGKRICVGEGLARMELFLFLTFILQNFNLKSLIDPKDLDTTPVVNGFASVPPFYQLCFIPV
Sequence of Glucocorticoid receptor (Homo sapiens) (P04150 whole entry, looked up, the tested form may be a part): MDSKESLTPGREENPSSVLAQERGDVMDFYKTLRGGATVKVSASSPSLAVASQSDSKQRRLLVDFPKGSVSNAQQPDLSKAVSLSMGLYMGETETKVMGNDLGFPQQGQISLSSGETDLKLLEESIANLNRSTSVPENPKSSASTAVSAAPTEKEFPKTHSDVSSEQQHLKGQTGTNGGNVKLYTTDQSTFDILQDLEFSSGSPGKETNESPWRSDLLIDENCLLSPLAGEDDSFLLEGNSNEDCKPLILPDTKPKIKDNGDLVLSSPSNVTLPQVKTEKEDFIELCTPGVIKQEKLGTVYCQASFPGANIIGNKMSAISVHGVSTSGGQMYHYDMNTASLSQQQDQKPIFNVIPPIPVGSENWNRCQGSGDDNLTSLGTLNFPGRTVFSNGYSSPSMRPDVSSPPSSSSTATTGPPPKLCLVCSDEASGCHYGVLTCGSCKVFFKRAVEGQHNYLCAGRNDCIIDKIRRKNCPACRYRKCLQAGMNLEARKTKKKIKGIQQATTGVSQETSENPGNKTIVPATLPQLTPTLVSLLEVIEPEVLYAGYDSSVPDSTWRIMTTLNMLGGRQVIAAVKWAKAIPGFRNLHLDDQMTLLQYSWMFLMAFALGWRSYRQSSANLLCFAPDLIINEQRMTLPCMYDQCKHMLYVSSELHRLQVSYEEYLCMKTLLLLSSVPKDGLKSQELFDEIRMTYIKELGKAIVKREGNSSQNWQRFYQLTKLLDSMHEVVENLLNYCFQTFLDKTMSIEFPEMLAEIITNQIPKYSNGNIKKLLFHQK

COc1ccc(CNc2ncnc3ccc(-c4ccc(N(C)C)cc4)cc23)c(OC)c1
inactive: activity, negative = inhibition [2] -9.37% | Potency [3] > 46 µM | Potency [4] > 46 µM | Potency [5] | Potency [7] | activity change, negative = inhibition [9] 3.77% | Potency [10] | Potency [11] | Potency [12]
-26.6%: max response [9, 21]
active: Potency [1] 2.51 µM | Potency [6] 3.98 µM | Potency [8] 3.98 µM
-24.8%: max response [9, 22]

COc1ccccc1-c1ccc2ncnc(Nc3ccccc3)c2c1
inactive: Potency [13] > 11.4 µM | activity change, negative = inhibition [14] 10.9% | activity, negative = inhibition [2] 9.56% | Potency [3] > 46 µM | Potency [4] > 46 µM | Potency [15] | Potency [7] | activity change, negative = inhibition [9] -15.1%
active: Potency [1] 2.51 µM | Potency [8] 5.01 µM | Potency [10] 15.8 µM | Potency [16] 15.8 µM
-29%: max response [9, 22]
-15.8%: max response [9, 21]

COc1cccc(-c2ccc3ncnc(NCCc4c[nH]c5ccc(OC)cc45)c3c2)c1
-24.6%: max response [9, 21]
active: Potency [1] 3.98 µM | Potency [6] 1.26 µM | Potency [8] 3.16 µM | Potency [16] 3.98 µM | Potency [11] 0.631 µM
inactive: Potency [13] > 11.4 µM | activity change, negative = inhibition [14] -6.66% | Potency [3] > 46 µM | Potency [4] > 46 µM | Potency [5] | Potency [7] | activity change, negative = inhibition [9] -3.93% | Potency [12]
-27.9%: max response [9, 22]

Cc1occc(=O)c1O
inactive: Potency [15] | Potency [6] | Potency [17] | activity change, negative = inhibition [9] 8.81% | Potency [12]
0.823%: max response [9, 21]
13.2%: max response [9, 22]

COCCn1c(=O)c(C)nc2cnc(Nc3ccccc3)nc21
-10.4%: max response [9, 22]
-5.32%: max response [9, 21]
inactive: Potency [13] > 11.4 µM | activity change, negative = inhibition [18] -18.1% | activity change, negative = inhibition [14] 15.1% | activity, negative = inhibition [2] 3.38% | Potency [3] > 9.22 µM | Potency [4] > 46 µM | Potency [15] | Potency [5] | activity change, negative = inhibition [9] -1.55% | Potency [11] | Potency [12]

O=C(Cc1cccs1)NC1C(=O)N2C(C(=O)[O-])=C(C[n+]3ccccc3)CSC12 (stereo not drawn)
inactive: Potency [6] | Potency [17] | outcome [19] | activity change, negative = inhibition [9] 7.61% | activity, negative = inhibition ([20]; parasite line A) 4.33% | activity, negative = inhibition ([20]; parasite line B) -24.5%
active: Potency [12] 79.4 µM
28.7%: max response [9, 22]
18%: max response [9, 21]

O=C(/C=C/c1ccc(O)c(O)c1)OC(Cc1ccc(O)c(O)c1)C(=O)O (stereo not drawn)
18.1% and 1.39%: max response [9, 22]
10.1% and -5.16%: max response [9, 21]
inactive: Potency [6] | outcome [19] | activity change, negative = inhibition [9] 6.07% and 7.21% | Potency [12]
